# The list is not random: actives were taken first. Their share in the collection is about 12%.
# JMJD2A Tudor inh: blocks the human JMJD2A Tudor domain. O75164. hit rate 4.4% among 390,000. Potency, µM (titrated, usually from 114 µM), without a hit: at the top dose activity change, negative = inhibition, actives largely listed as inhibitors. AlphaScreen JMJD2A-Tudor / H3K4me3 peptide binding; note: potency is the fitted concentration of half-maximal effect; % is set by controls: 0 for no effect and ±100 for the full control effect; nearly all actives have a fitted effect of over 50% in size
# PI5P4K alpha inh: blocks human PI5P4K alpha kinase activity. PI5P4Kalpha enzyme, ADP-Glo luminescence, 60 min; hits give low values. max response, %. hit rate 1.2% among 330,000. P48426. AID 652105; active = max response of -50% or lower; inconclusive = between -30% and -50%; inactive = -30% or higher; note: value at the top dose of about 77 µM; % is set by controls: 0 for no effect and ±100 for the full control effect
#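 Enzyme plus substrate dispensed, test compounds pinned in, then ATP (5 microM final) added. After 60 min at RT, ADP-Glo reagent 1 for 45 min and reagent 2 for 30 min preceded luminescence imaging.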
# HP1b binding inh: blocks HP1-beta chromodomain binding to methylated histone tails | AlphaScreen HP1-beta / biotin-H3K9me3 peptide binding | Potency, µM (highest dose often 114 µM), without a hit: at the top dose activity change, negative = inhibition, most hits filed as inhibitors | AID 540317 | hit rate 0.56% among 390,000; note: potency is the fitted concentration of half-maximal effect; nearly all actives have a fitted effect of over 70% in size
# Target sequence (P83916 whole entry, looked up): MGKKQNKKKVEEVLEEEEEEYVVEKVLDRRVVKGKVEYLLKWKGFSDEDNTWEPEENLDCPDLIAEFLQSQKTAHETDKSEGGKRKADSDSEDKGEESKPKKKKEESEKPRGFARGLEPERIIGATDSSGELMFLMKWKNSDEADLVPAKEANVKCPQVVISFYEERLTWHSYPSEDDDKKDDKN
#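 AlphaScreen: HP1-beta (50 nM) preformed 30 min with biotin-H3(1-18)K9me3 peptide (50 nM) in PBS pH 7.4, 0.01% Tween-20. Compound added for 30 min at RT, then streptavidin donor/nickel chelate acceptor beads (10 ug/mL) for 30 min.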
# G9a inh: blocks human histone lysine methyltransferase G9a. Q96KQ7. G9a H3K9 monomethylation, AlphaScreen, 2 h. Potency, µM (series often up to 102 µM), for inactives: top-dose activity, negative = inhibition, most hits filed as inhibitors. hit rate 8.8% among 350,000; note: potency is the fitted concentration of half-maximal effect; % is set by controls: 0 for no effect and ±100 for the full control effect; nearly all actives have a fitted effect of over 75% in size
# Target sequence (Q96KQ7 913-1193 limits assumed): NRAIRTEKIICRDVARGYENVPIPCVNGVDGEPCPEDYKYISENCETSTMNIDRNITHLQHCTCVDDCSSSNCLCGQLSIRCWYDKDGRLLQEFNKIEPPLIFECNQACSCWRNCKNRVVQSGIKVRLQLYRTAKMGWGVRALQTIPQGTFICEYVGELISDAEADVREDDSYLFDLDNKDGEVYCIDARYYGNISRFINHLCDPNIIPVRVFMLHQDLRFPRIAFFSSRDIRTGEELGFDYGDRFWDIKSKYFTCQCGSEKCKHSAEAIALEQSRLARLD
#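 Chemiluminescent proximity detection of H3K9 monomethylation, read after 10 min bead incubation in the dark. Reaction: 20 nM G9a, 500 nM biotin-H3K9 peptide, 20 uM SAM cofactor, 2 h, room temperature, following 15 min enzyme-compound preincubation.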
# PLK1 PBD inh: inhibitors of human PLK1 polo-box domain binding | Plk1 PBD binding of FITC phosphopeptide, fluorescence polarization | AID 720504 | hit rate 2.8% among 360,000 | Potency, µM, without a hit: max response, negative = inhibition, usual class: inhibitors; note: potency is the fitted concentration of half-maximal effect; series mostly up to about 57 µM; % is set by controls: 0 for no effect and ±100 for the full control effect; nearly all actives have a fitted effect of over 65% in size
# BAZ2B block: blocks human BAZ2B. AlphaScreen BAZ2B-H3K14Ac peptide displacement. Potency, µM (series often up to 114 µM), inactives show at the highest dose activity change, negative = inhibition, most hits filed as inhibitors. hit rate 4.4% among 360,000. AID 504333; note: potency is the fitted concentration of half-maximal effect; % is set by controls: 0 for no effect and ±100 for the full control effect; nearly all actives have a fitted effect of over 60% in size
#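 Protein-peptide AlphaScreen: BAZ2B 50 nM, b-H3K14Ac 50 nM, 1x PBS pH 7.4 + 0.01% Tween-20. Preincubation 30 min RT; cpd 30 min RT (top 110 uM); beads 20 min RT, light-protected.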
# * = called active by the depositor; ? = inconclusive; · = not tested or not shown; [ ] = dose if it differs, or a comment. Unless noted, calls come from the whole dose curve; as a rule, active = well fitted curve in the direction sought with a large enough effect; inconclusive = small, poorly fitted or top-dose-only effect, or another doubt; inactive = no such curve, though single readings can be large; an effect the other way counts as inactive or inconclusive.
SMILES,JMJD2A Tudor inh,PI5P4K alpha inh,HP1b binding inh,G9a inh,PLK1 PBD inh,BAZ2B block
c1coc(-c2ccnc(-n3cccc3)n2)c1,-4%,-5,22%,?,2%,-2%
CC(C)CNc1oc(-c2ccccc2Cl)nc1C#N,-22%,8,?,40µM*,-20%,?
Cc1ccc(S(=O)(=O)N2CCOCC2)cc1NC(=O)c1ccc(F)cc1F,12%,-4,25%,·,3%,·
CCN1c2ccccc2-c2nc(SCC(=O)Nc3cccc(C(F)(F)F)c3)ncc2S1(=O)=O,-14%,·,-13%,-3%[59 µM],·,2%
Cn1c(-c2ccc(C=O)s2)nc2c3ccccc3c3ccccc3c21,-3%,2,50%,?,27µM*,76%
Cc1ccc(C2=NN3C(C2)c2ccccc2OC32C(=O)Nc3ccccc32)cc1 (configuration not stated),?,-53*,4%,?,-9%,?
CN(C)CC[C@H](c1ccc(Br)cc1)c1ccccn1,·,·,·,15%[21.5 µM],·,·
CN1CCN(c2oc(COc3ccc(-c4ccccc4)cc3)nc2C#N)CC1,28µM*,·,14µM*,13µM*,-6%,11µM*
CCOc1cc(C2NC(=O)CCC2[N+](=O)[O-])cc(Br)c1OC (configuration not stated),-17%,0,8%,21%,27µM*,-3%
NC(=O)C[C@@H]1NC(=O)c2cc([N+](=O)[O-])cc(F)c2NCCCC[C@@H](C(N)=O)NC(=O)[C@H](CO)NC1=O,·,·,·,50µM*,·,?
CS(=O)(=O)N1CCC(C(=O)O)CC1,-13%,·,13%,0%,-10%,5.6µM*
CCN(CC)c1ccc(NC(=O)C2CCCN(S(=O)(=O)c3cccnc3)C2)c(C)c1 (configuration not stated),?,-2,-7%,20µM*,-26%,-32%
CCOC(=O)c1nn(C)c(=S)n(C)c1=O,-6%,0,31%,·,9%,·
CC(C)(C)[C@]1(O)CCN2CC3c4ccccc4CCc4cccc(c43)[C@@H]2C1 (some centres not stated),·,·,·,43%[12.7 µM],·,·
Cc1ccc(-c2nc(C(=O)NCc3ccc(Cl)cc3)c3n2CCCCC3)cc1,-7%,·,16%,6%[59 µM],·,4%
Cc1ccc(OCc2n[nH]c(=S)n2-c2ccc(Cl)cc2)cc1,?,5,12%,3.2µM*,-29%,-38%
Cc1cccc(C(=O)OCC(=O)c2ccc(CC(=O)N3CCOCC3)s2)c1C,?,-60*,-12%,2%[2.33 µM],-11%,50µM*
CC1CCN(CCCCOc2ccccc2F)CC1,10µM*,-12,1%,-15%,30µM*,50µM*
COc1cccc(NC(=O)Cn2cc(C(=O)C3CCCCC3)c3ccccc32)c1,-12%,·,43%,-1%[59 µM],·,-2%
CN(C)CCCN1c2ccc([N+](=O)[O-])cc2CCc2cc([N+](=O)[O-])ccc21,18µM*,·,?,·,·,·
COC(=O)c1cc(-c2ccc(C)cc2)n[nH]1,-12%,5,33%,·,-4%,-5%
Cc1nc(SCC(=O)NCc2ccc3c(c2)OCO3)nc(C)c1C,-12%,2,-4%,·,-11%,·
CCn1cnc2c(Nc3ccc(CC(=O)N=C(N)N)cc3)nc(C#N)nc21,-21%,·,·,·,·,·
CNC(=S)N/N=C/c1ccc(-c2ccc(Cl)c([N+](=O)[O-])c2)o1,-25%,-11,10%,·,-21%,79µM*
Cc1occc1-c1nnc(SCC(=O)N2CCCCC2)n1C,-8%,0,17%,-7%,-3%,-5%
SMILES,JMJD2A Tudor inh,PI5P4K alpha inh,HP1b binding inh,G9a inh,PLK1 PBD inh,BAZ2B block
N#C/C(=N\Nc1ccccc1)C(=N)N1CCCCC1,-23%,0,-8%,-7%,-4%,?
COC(Cc1n[nH]c(=S)n1-c1ccc(Cl)cc1)OC,14µM*,·,17%,?,-10%,4%
Cc1cc(SCC(=O)O)nc2ccccc12,-7%,4,6%,11%,-5%,23%
COc1ccc(NC(C)C(=O)Nc2ccc(C(C)(C)C)cc2)cc1Cl (configuration not stated),?,0,-37%,?,-1%,45µM*
CCOc1c(Cl)cc(Cl)cc1CNCCNCCO,?,·,21%,50µM*,-8%,-33%
CCOC(=O)COc1coc(CN2CCN(c3ccc(F)cc3)CC2)cc1=O,-6%,4,76%,6%,-11%,-12%
COc1ccc(OC)c(CCNC(=O)CCc2nnc3ccc(N4CCOCC4)nn23)c1,?,-1,4%,11%,30µM*,-37%
O=C1c2ccccc2NC(c2ccc(-c3cccs3)o2)N1O (configuration not stated),-19%,·,34%,3%[0.501 µM],·,?
Cc1ccccc1C(=O)Nc1ccc2oc(-c3ccc(Cl)c(Cl)c3)nc2c1,-11%,·,28%,3%[59 µM],·,-2%
Cc1cc(-c2nnc(SCC(=O)Nc3ccccc3C(F)(F)F)n2N)n[nH]1,?,-23,22%,-5%,6µM*,-12%
CCOc1ccc(OCCSc2nc(C)cc(=O)[nH]2)cc1,-35%[11.4 µM],?,10%,7%,3.4µM*,-2%
O=C(c1cccc(F)c1)N1CCC2(CC1)CCN(c1ccncc1)CC2,·,·,·,0%[12.7 µM],·,·
Cc1ccc(CNC(=O)c2nn(-c3ccc(Cl)cc3)nc2CO)cc1,-19%,·,-6%,0%[59 µM],·,0%
CC1CCC(NC(=O)c2ccc3c(c2)N(Cc2cccc(F)c2)C(=O)c2ccccc2S3)CC1 (configuration not stated),-35%,·,-6%,-6%[59 µM],·,-22%
Cc1cc2nn(-c3ccc(Cl)cc3)nc2cc1N,20%,-5,24%,13µM*,-9%,?
